Most compounds without a hit are left out; they make up all but 7.7% or so of the library.
HCMV antiviral = blocks human cytomegalovirus replication; HFF cells, HCMV-luciferase reporter, 72 h; active compounds read low; activity change, negative = inhibition, % at 57.5 µM; hit rate 4.5% among 410,000; in the data active means activity change below about -60%; inconclusive means no clear call, values can overlap the other calls; inactive means above about -39%
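Two compound doses tested in HFFs infected with HCMV-luciferase, MOI 1 PFU/cell, 72 h at 37C. Lysate luminescence read with OneGlo; data normalized against buffer-only and 10uM Salinomycin inhibitor controls.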
FBPA Giardia inh = Giardia lamblia aldolase inhibition. A8B2U2. purified Giardia FBPA. Potency, µM (titrated, usually from 59.6 µM), without a hit: top-dose activity, negative = inhibition, most hits filed as inhibitors. hit rate 0.71% among 290,000. AID 2451; further: potency means the concentration at half of the fitted maximal effect; nearly all actives have a fitted effect of over 55% in size
Target sequence (A8B2U2 whole entry, looked up): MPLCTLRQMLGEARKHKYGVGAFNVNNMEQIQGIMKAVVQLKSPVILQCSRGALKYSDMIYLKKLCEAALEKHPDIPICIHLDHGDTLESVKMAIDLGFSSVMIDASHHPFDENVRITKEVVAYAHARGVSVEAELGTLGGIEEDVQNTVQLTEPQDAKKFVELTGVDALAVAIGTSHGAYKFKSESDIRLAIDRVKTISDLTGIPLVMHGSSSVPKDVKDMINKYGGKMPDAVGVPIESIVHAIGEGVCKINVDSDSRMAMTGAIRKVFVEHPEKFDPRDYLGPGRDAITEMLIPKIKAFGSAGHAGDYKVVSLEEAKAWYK
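40 nM FBPA preincubated 10 min at RT with compound (up to 57.5 uM final), then substrate plus GAPDH/TPI/NAD/arsenate coupling and diaphorase/resazurin added. Fluorescence read after 20 min at RT, 525/598 nm.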
TbPYK inhibitor = inhibitors of Trypanosoma brucei pyruvate kinase; hit rate 0.12% among 410,000; Potency, µM (titrated, usually from 76.8 µM), for the others: at the top dose activity, negative = inhibition, hits mostly inhibitors; TbPYK enzyme, Kinase-Glo Plus ATP luminescence, 45 min; further: potency means the concentration at half of the fitted maximal effect; nearly all actives have a fitted effect of over 50% in size
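Luminescent Kinase-Glo Plus end-point after 45 min room-temperature reaction of T. brucei pyruvate kinase started with 130 uM ADP (final). Buffer TEA 50 mM pH 7.2 with KCl, MgCl2, BSA, Tween-20; titration-based qHTS with fitted concentration-effect curves.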
FMDV antiviral = foot and mouth disease virus antiviral activity; FMDV antiviral cell-based qHTS; Potency, µM (doses to about 57.9 µM), inactives show at the top dose activity change, negative = inhibition, most hits filed as inhibitors; hit rate 1.2% among 410,000; calls by dose curve; tested in HEK293T cells; further: read-out not given here; potency means the concentration at half of the fitted maximal effect; nearly all actives have a fitted effect of over 45% in size
Sm TGR inh = S. mansoni TGR enzyme inhibition; Q962Y6; hit rate 3% among 360,000; Potency, µM (top dose mostly 114 µM), for inactives: at the top dose activity change, negative = inhibition, usual class: inhibitors; purified TGR, DTNB reduction, TNB absorbance 405 nm; further: potency means the concentration at half of the fitted maximal effect; nearly all actives have a fitted effect of over 60% in size
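Kinetic colorimetric format: TGR-catalysed, NADPH-driven DTNB reduction monitored via TNB absorbance. Enzyme dispensed at 20 nM; compound exposure 15 min at room temperature before reaction start.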
RE007 growth inh = less growth of the S. pombe RE007 Vpr strain; S. pombe RE007 Vpr strain, BacTiter-Glo ATP luminescence, 24 h; Potency, µM (series often up to 92.2 µM), inactives show at the highest dose activity change, negative = less growth, actives largely listed as inhibitors; hit rate 0.21% among 360,000; AID 651644; active means well fitted falling curve with a large enough effect; inconclusive means small, poorly fitted or top-dose-only effect; inactive means no such curve, though single readings can be large or run the other way; further: potency means the concentration at half of the fitted maximal effect; nearly all actives have a fitted effect of over 50% in size
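Fission yeast strain RE007, carrying one chromosomally integrated HIV-1 vpr copy, was seeded at OD 0.01 in PMG+AL medium with 23 nL pinned compound. After 24 h at 30 °C and 99% humidity, viability was read by BacTiter-Glo luminescence.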
An asterisk follows results filed as active; ? = inconclusive; nt = no result shown; [ ] = dose if it differs, or a comment. Unless noted, the call rests on the fitted dose curve; in most records, active means well fitted curve in the direction sought with a large enough effect; inconclusive means small, poorly fitted or top-dose-only effect, or another doubt; inactive means no such curve, though single readings can be large; an effect the other way counts as inactive or inconclusive. On the % scale 0 is the no-effect control and ±100 the full control effect.

SMILES | HCMV antiviral | FBPA Giardia inh | TbPYK inhibitor | FMDV antiviral | Sm TGR inh | RE007 growth inh
CC(=O)C1CN(S(=O)(=O)c2ccc(C)cc2)C(c2ccccc2)CC1C (stereo unspecified) | -60.4* | nt | nt | 1.9% | nt | -0.6%
Cc1occc1C(=O)Nc1cccc(-c2nc(CNC(=O)c3cccc(C#CC(C)(C)O)c3)c(C)o2)c1 | nt | nt | nt | 20µM* | nt | nt
COc1ccc(C2C=C(c3ccc(Br)cc3)Nc3nnnn32)c(OC)c1 (stereo unspecified) | -72.1* | nt | 5.6% | -5.5% | -24.4% | nt
C=CCn1c(SCC(=O)NCc2ccco2)nnc1-c1ccc2ccccc2n1 | -11.3 | -14.6% | -10.0% | ? | 15.8µM* | -12.1%
CCCc1nc(SCC(=O)NC2CCCC2)c2ccccc2n1 | ? | 3.1% | 4.1% | -27.1% | 4.7% | 0.9%
Cc1cnc(NC(=O)/C=C/c2ccc(Br)o2)s1 | 0.0 | 1.5% | -2.1% | 16.7% | -0.9% | -9.5%
Cc1ccc(C)c(N2CCN(c3nc4ccccc4c4nc(CCn5nc(C)cc5C)nn34)CC2)c1 | -29.7 | nt | -4.5% | -20.2% | -1.3% | nt
c1ccc(CNc2c(-c3cccc(SC4CCCCC4)c3)nc3ccccn23)cc1 | -34.9 | nt | 1.5% | 22.4µM* | nt | -8.1%
CCc1ccccc1-n1nnnc1SCC(=O)Nc1cc(C)on1 | 9.2 | -1.8% | 2.9% | -9.6% | 33.6% | 33.7%
Cc1[nH]c2ccccc2c1C(c1ccncc1)N1CCN(c2ccc(F)cc2)CC1 (stereo unspecified) | 20.5 | -1.0% | 5.1% | 0.0% | 8.91µM* | -5.4%
Cc1ccc(C2C=C(c3ccccc3)Nc3nc(NS(=O)(=O)c4ccc(C)cc4)nn32)cc1 (stereo unspecified) | -0.8 | nt | 6.7% | -5.0% | -20.9% | nt
CCOc1ccc(C(=O)c2oc3ccccc3c2NC(=O)Cc2coc3cc(C)cc(C)c23)cc1 | -6.1 | nt | -0.6% | ? | 3.3% | nt
CC1CCC2C(=O)N3C(CCC(C)C3c3ccccc3Br)C(=O)N2C1c1ccc(C#CCN(C)C)cc1 (stereo unspecified) | nt | 0.2%[12.9 µM] | nt | nt | nt | nt
O=C(NC1CCCc2c1cnn2-c1ccccc1F)c1ccccn1 (stereo unspecified) | -97.8* | -13.2% | -10.1% | -20.8% | 7.6% | 32.0%
COc1ccc(-c2noc(N3CCC(C(=O)N4CCN(c5cccc(C)c5C)CC4)CC3)n2)cc1 | -29.2 | nt | 0.0% | -29.9% | 0.0% | nt
CCCCn1c(NCc2cc(Cl)ccc2O)nc2ccccc21 | 1.5 | nt | 0.9% | ? | 13.8% | nt
COc1ccc(C2=NN(C(=O)c3cccs3)C(c3ccccc3O)C2)cc1 (stereo unspecified) | -94.8* | 9.1% | -2.9% | -10.9% | 1.5% | 7.2%
Cc1ccc2nc(-c3cccc(SC4CCCCC4)c3)c(NCc3ccccc3)n2c1 | -21.6 | nt | 2.9% | 25.1µM* | nt | -20.1%
CC(=O)NC1[C@H]([C@H](O)[C@H](O)CO)OC(C(=O)O)=C[C@H]1N=C(N)N (stereo partly specified) | nt | nt | -4.7% | nt | nt | nt
COC(=O)[C@@]1(Cc2ccccc2)[C@H]2c3cc(C(=O)N(C)C)n(Cc4ccc(O)c(OC)c4)c3C[C@H]2CN1C(=O)c1ccccc1 | nt | -11.6% | nt | nt | nt | nt
O=C(CCCn1c(=O)[nH]c2ccsc2c1=O)N1CCN(c2cccc(C(F)(F)F)c2)CC1 | -105.1* | nt | -5.8% | ? | 3.1% | nt
CCC(=O)NC(=S)Nc1ccc(NC(=O)c2cccc([N+](=O)[O-])c2C)cc1 | ? | 0.3% | -12.4% | -10.2% | -28.5% | 4.7%
Cc1ccc(-n2nnnc2SCn2nnc3ccccc3c2=O)c(C)c1 | -85.9* | -4.8% | -1.8% | ? | -26.0% | 14.3%
CCc1nc(N2CCN(C(=O)CCl)CC2)c2c3c(sc2n1)CC(C)CC3 (stereo unspecified) | -10.4 | -19.2% | 4.9% | ? | 15.8µM* | -9.7%
CCOc1ccc(N(C(=O)c2ccc(OC)cc2)S(=O)(=O)c2ccc3c(c2)n(C)c(=O)n3C)cc1 | -28.7 | nt | 0.7% | -3.4% | 0.2% | nt
SMILES | HCMV antiviral | FBPA Giardia inh | TbPYK inhibitor | FMDV antiviral | Sm TGR inh | RE007 growth inh
COC(=O)C1CCN(Cc2ccc3c(c2)CN(C(=O)c2cc(C)oc2C)CCO3)CC1 | nt | nt | nt | -7.0% | nt | nt
CC(C)(C)c1ccc(CC(=O)N2CCC2(C)C(=O)Nc2ccc3[nH]ncc3c2)cc1 (stereo unspecified) | -86.2* | nt | -6.2% | -17.0% | nt | -3.6%
CCc1ccc(CCC(=O)Nc2nc(CC(C)=O)ns2)o1 | 34.3 | -10.5% | -1.7% | 6.6% | 39.8µM* | 16.1%
CC(C)c1c(C(=O)NCc2ccncc2)cnn1-c1nccc(-c2cccs2)n1 | nt | nt | nt | 3.3% | nt | nt
OC[C@@H]1CN(Cc2ccco2)C[C@H](n2cnc3c(NCc4ccc(F)cc4)ncnc32)O1 | -68.6* | nt | 0.3% | 3.9% | nt | 6.1%
CCc1ccccc1NC(=O)Cn1ccn(-c2cc(C)cc(C)c2)c(=O)c1=O | -64.0* | nt | 6.7% | 2.8% | -7.4% | nt
O=C(CSc1nnc(-c2ccncc2)n1Cc1ccco1)Nc1ccccc1Cl | 2.0 | 3.3% | -1.5% | -8.3% | -22.5% | 1.7%
Cc1ccc2oc(/N=C(\N)NC(=O)C(C)(C)C)nc2c1 | -90.0* | 4.3% | -1.8% | 35.5µM* | 10.9% | 14.5%
O=S(=O)(NCc1ccc(Cl)c(Cl)c1)c1cc(Cl)ccc1N1CC[C@@H](O)C1 | -25.3 | nt | nt | nt | nt | nt
CC(=O)N(C)C[C@@H]1Oc2cc(Br)ccc2S(=O)(=O)N([C@H](C)CO)C[C@@H]1C | 1.8 | nt | nt | nt | nt | nt
CCc1ccccc1NC(=S)N(CCOC)C(C)c1ccco1 (stereo unspecified) | -0.7 | -0.4% | 6.2% | 5.2% | 11.4% | 4.9%

Bioassay records deposited in PubChem by National Center for Advancing Translational Sciences (NCATS).
